PubChem BioAssay (NCI)
The panel holds about 83,000 compounds, 20% with a hit somewhere; the sample as a whole holds those more often.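 How to read the values: 0–100, growth inhibition (40 = 60% inhibited); 0, no net growth; -100 to 0, cell death (-40 = 40% of starting cells died; -100 = all dead).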 Unmarked numbers belong to inactive results. Calls of active or inactive are those of the source. Rule for the calls: active = growth percent below 10; inactive = the rest.

Assays:
Test in all cases: NCI-60 one-dose screen, 48 h (100 = growth as untreated, 0 = no growth, -100 = all killed)
Conditions in all cases: 10 µM unless noted
MOLT-4 leukemia = test system: MOLT-4 leukemia
SR leukemia = test system: SR leukemia
RPMI-8226 leukemia = test system: RPMI-8226 leukemia
OVCAR-8 ovarian = test system: OVCAR-8 ovarian
OVCAR-5 ovarian = test system: OVCAR-5 ovarian
OVCAR-4 ovarian = test system: OVCAR-4 ovarian
SK-OV-3 ovarian = test system: SK-OV-3 ovarian
IGROV1 ovarian = test system: IGROV1 ovarian
OVCAR-3 ovarian = test system: OVCAR-3 ovarian
HS 578T breast = test system: HS 578T breast
NCI/ADR-RES ovarian = test system: NCI/ADR-RES ovarian
T-47D breast = test system: T-47D breast
BT-549 breast = test system: BT-549 breast
MDA-MB-435 melanoma = test system: MDA-MB-435 melanoma
SW-620 colon = test system: SW-620 colon
MCF7 breast = test system: MCF7 breast
HCT-116 colon = test system: HCT-116 colon
HCC-2998 colon = test system: HCC-2998 colon
KM12 colon = test system: KM12 colon

Compound | growth (MOLT-4 leukemia) | growth (SR leukemia) | growth (RPMI-8226 leukemia) | growth (OVCAR-8 ovarian) | growth (OVCAR-5 ovarian) | growth (OVCAR-4 ovarian) | growth (SK-OV-3 ovarian) | growth (IGROV1 ovarian) | growth (OVCAR-3 ovarian) | growth (HS 578T breast) | growth (NCI/ADR-RES ovarian) | growth (T-47D breast) | growth (BT-549 breast) | growth (MDA-MB-435 melanoma) | growth (SW-620 colon) | growth (MCF7 breast) | growth (HCT-116 colon) | growth (HCC-2998 colon) | growth (KM12 colon)
C[C@]12CCc3sc(NCCc4ccccc4)nc3C1=CC[C@@H]1[C@@H]2CC[C@]2(C)C(=O)CC[C@@H]12 | 4.71% (active) | 0.916% (active) | -5.28% (active) | 72.1% | 100% | 74.2% | 112% | 88% | 6.41% (active) | 75.5% | 70.2% | 75.2% | 60.4% | 58.1% | 35.3% | 20.4% | 21.2% | 106% | 74.7%
C=CC[Se]C(=O)c1ccccc1OC(C)=O | 14.7% | 6.08% (active) | -22.8% (active) | -12.8% (active) | -32.1% (active) | -36% (active) | -28.8% (active) | 18.1% | 2.36% (active) | -8.17% (active) | 0.132% (active) | -9.76% (active) | 28.9% | 28.7% | 11.1% | -5.53% (active) | 5.71% (active) | 6.92% (active) | -24.1% (active)
CNC(=O)Oc1cccc(C(F)(F)F)c1 | 97.1% | 111% | 87.4% | 87.6% | 114% | 114% | 108% | 120% | 125% | 121% | 109% | 98.9% | 108% | 126% | 104% | 109% | 107% | 113% | 110%
CC1(C)CN1P(=O)(N1CC1(C)C)N1CC1(C)C (stereo not given) | 96.6% | 91.3% | 105% | 90.5% | 115% | 97.9% | 102% | 114% | 118% | 93.8% | 113% | 107% | 105% | 124% | 100% | 92.8% | 105% | 110% | 116%
COc1ccc(Nc2ccnc3cc(Cl)ccc23)cc1CN(CCCl)CCCl | -12.1% (active) | -0.721% (active) | -25.8% (active) | -39.3% (active) | -26.1% (active) | -15.3% (active) | 8.86% (active) | -36% (active) | -49.3% (active) | -27.6% (active) | -40.4% (active) | -7.47% (active) | -50.6% (active) | -88.3% (active) | -28.6% (active) | -10.7% (active) | -79.8% (active) | -79.5% (active) | -62.6% (active)
O=C(CN1CCN(C(=O)c2ccco2)CC1)Nc1ccc(Cl)cc1C(=O)c1ccccc1Cl | 54.2% | 72.7% | 53.6% | 87.1% | 95.9% | 87.5% | 112% | 57.8% | 115% | 78.3% | 83.4% | 64.3% | 101% | 118% | 86.8% | 84.9% | 86.8% | 97.4% | 89.1%
O=C1CN=C(c2ccc(Cl)cc2)c2sccc2N1 | 95.6% | 87.1% | 97.7% | 101% | 104% | 102% | 113% | 108% | 109% | 99.6% | 109% | 95.3% | 103% | 109% | 110% | 96.5% | 101% | 116% | 103%
CCOC(=O)CCN(C)C1=Nc2ccc(Cl)cc2C(c2ccccc2)=[N+]([O-])C1 | 94.1% | 85.8% | 106% | 101% | 109% | 99.4% | 106% | 107% | 110% | 96% | 104% | 101% | 88.9% | 115% | 104% | 97.1% | 112% | 102% | 104%
CCC(C)(C)[C@H](NC(=O)[C@H]1CCCCN1C)C(=O)N(C)[C@H](C[C@@H](OC(C)=O)c1nc(C(=O)N[C@@H](Cc2ccccc2)C[C@H](C)C(=O)O)cs1)C(C)C | 15.5% | 6.11% (active) | 7.76% (active) | 14.2% | 42.5% | 40.4% | 38.1% | 17.5% | 5.97% (active) | 13.3% | 16.8% | 76.7% | -34.7% (active) | -47.2% (active) | 26.6% | 23.9% | -10% (active) | 22.2% | 4.26% (active)
CCN1C(=O)C(=C/C=C/c2ccccc2)C(=O)N(CC)C1=O | 6.92% (active) | -6.58% (active) | 61% | 54% | 107% | 111% | 103% | 84.5% | 42.6% | 91.2% | 78.6% | 96.3% | 91.9% | 29.9% | 26.5% | 74.5% | 16.3% | 112% | 86.5%
O=C1CNC(c2ccccc2)c2cc(Cl)ccc2N1 (stereo not given) | 93.5% | 88.8% | 109% | 99.7% | 113% | 112% | 98.2% | 100% | 98% | 109% | 100% | 88.4% | 122% | 108% | 97.2% | 97.8% | 97% | 106% | 91.2%
COC(=O)[C@@H](C)C[C@H](Cc1ccccc1)NC(=O)c1csc([C@@H](C[C@H](C(C)C)N(C)C(=O)[C@@H](NC(=O)[C@H]2CCCCN2C)C(C(F)(F)F)C(F)(F)F)OC(C)=O)n1 | 5.94% (active) | 5.49% (active) | 11.2% | 16.8% | 39.6% | 43.7% | 16.4% | 20.2% | -42.5% (active) | 17.6% | 23.8% | 59.7% | -21.6% (active) | -46.1% (active) | 23.1% | 12.2% | -10.3% (active) | 19.9% | 7.94% (active)
Cc1cc(N(CCCl)CCCl)ccc1C=Nc1ccccc1-c1ccccc1 | 41.9% | 30.6% | 86.7% | 74% | 43.1% | 99.5% | 98.6% | 47.8% | 88.3% | 104% | 59.8% | 27.5% | 83.7% | 93.5% | 67% | 39.1% | 75.8% | 96.9% | 97.3%
C/C=C(\C)C(=O)O[C@@H]1C(O)[C@H]2OC(COC(=O)CCC(=O)CCCCCC[C@H](CCCCC)O[C@@H]3OC(C)[C@H](OC(C)=O)C(O)[C@H]3O2)[C@H]1OC(=O)/C=C/c1ccccc1 (stereo not given in full) | 37.7% | -7.08% (active) | 2.87% (active) | 24% | 49.2% | 18% | 12.1% | 27.3% | 15.4% | 28.7% | 38.5% | -6.33% (active) | 22.1% | 0.295% (active) | 24.6% | 17.6% | 8.86% (active) | 39.3% | 16.4%
NC(=O)CNc1ccc([As]=[As]c2ccc(NCC(N)=O)cc2)cc1 (stereo not given) | 58.8% | 14% | 13.5% | 61.2% | 74.6% | 60.6% | 93.7% | 8.16% (active) | -41.5% (active) | 10.5% | 65.6% | 33.3% | 31.6% | 61.7% | 24.6% | 22.9% | 54.7% | 79.1% | 88.5%
